Our source for the growth values is PubChem BioAssay (NCI).

The panel holds about 83,000 compounds, 20% with a hit somewhere; the sample as a whole holds those more often.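 Note: values are percent growth. 100 is the growth of untreated cells, values between 100 and 0 indicate rising inhibition; between -100 and 0 indicates cell death.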 A number with no mark means an inactive call. Active and inactive are the calls of the source. The calls were made as follows: active = growth percent below 10; inactive = the rest.

What all share (test): NCI-60 one-dose screen, 48 h (100 = growth as untreated, 0 = no growth, -100 = all killed)
Settings in all cases: 10 µM unless noted

Test [1] deals with T-47D breast.
Test [2] deals with BT-549 breast.
The subject of test [3] is MDA-MB-435 melanoma.
In test [4] the test system is SW-620 colon.
Test [5] has as its system MCF7 breast.
The test system of test [6] is HCT-116 colon.
Test [7] has as its system HCC-2998 colon.
In test [8] the test system is KM12 colon.

Consider `Cn1c(/C(C#N)=C/c2ccc3ccccc3c2)cc2ccccc21`, for which the growth in test [1] is 73.4%; in test [2], -16.6% (active); in test [3] it was -14.7% (active); in test [4], 26.4%; in test [5], 14.1%; in test [6], 8.56% (active). Moreover, the growth in test [7] was 16.9%; in test [8] it was 15.1%.
Consider `N#C/C(=C\c1ccc(-c2ccc(F)cc2)o1)c1nc(-c2ccco2)cs1`, for which the growth was -26.3% (active) in test [1]; 106% in test [2]; 102% in test [3]; 96.5% in test [4]; 11.7% in test [5]; 101% in test [6]. Moreover, the growth was 51% in test [7] and 60.6% in test [8].
With `COc1cc2c(cc1-c1c(C)noc1C)ncc1nc(C3CCC(F)(F)CC3)n([C@@H](C)COC(F)F)c12`, the growth in test [1] was 29.2%; in test [2], 56.3%; in test [3], 36.5%; in test [4] it was 62.5%; in test [5] it was 13.6%; in test [6] it was 34.1%. In addition, the growth is 52.3% in test [7] and 41.8% in test [8].
Take `C=C1C(=O)O[C@H]2[C@H]1CC/C(COC(=O)NCCc1c[nH]c3ccccc13)=C\CC[C@@]1(C)O[C@@H]21`: the growth in test [1] is -36.9% (active); in test [2] it was -12.9% (active); in test [3], 42%; in test [4] it was -33.2% (active); in test [5], 6.64% (active); in test [6], -89.1% (active). For the same compound, the growth in test [7] is 94.7%; in test [8], 89.6%.
Regarding `COc1ccc(-c2cc(=O)oc3ccc(Cl)cc23)cc1F`, the growth in test [1] is 50.5%; in test [2], 18.9%; in test [3], -21.1% (active); in test [4] it was 23.5%; in test [5], 17.4%; in test [6], 5.47% (active). Besides, the growth in test [7] is 19.6%; in test [8], 11.2%.
Consider `COc1ccc(/C=C(\C#N)c2cc3ccccc3n2S(C)(=O)=O)cc1`, for which the growth in test [1] was 96.2%; in test [2], 86%; in test [3], 6.05% (active); in test [4], 70.1%; in test [5], 66.8%; in test [6], 82.9%. In addition, the growth in test [7] was 94%; in test [8], 69%.
As for `COc1ccccc1CNc1nc(N)nc2[nH]c3ccc(O)cc3c12`, the growth in test [1] was 32.1%; in test [2], 62.8%; in test [3], -27.6% (active); in test [4], 25.9%; in test [5] it was 19.2%; in test [6] it was 31%. The growth is 67% in test [7] and 22.4% in test [8].
For the compound `CC(=O)O[C@H]1CC[C@@]2(C)C(=CC[C@@H]3[C@@H]2CC[C@]2(C)C(=O)N(O)C(=O)C[C@@H]32)C1`, the growth in test [1] is 87.1%; in test [2] it was 91.9%; in test [3] it was 104%; in test [4], 72.6%; in test [5] it was 76%; in test [6], 76.3%. The values for the growth in test [7] and in test [8] were 78.1% and 71.8%, respectively.
Regarding `CC[C@H](CC[C@@H](C)[C@H]1CC[C@H]2[C@@H]3/C(=C/c4cccnc4)C(=O)C4=CC(=O)CC[C@]4(C)[C@H]3CC[C@]12C)C(C)C`, the growth in test [1] is 47.7%; in test [2] it was 91.3%; in test [3], 99.7%; in test [4], 93.7%; in test [5], 51%; in test [6] it was 61.9%. For the same compound, the growth in test [7] was 98.8%; in test [8], 97.1%.
`CC1(C)CC[C@]2(CO)CC[C@]3(C)C(=CC[C@@H]4[C@@]5(C)CC[C@H](NCO)C(C)(C)[C@@H]5CC[C@]43C)[C@@H]2C1`: the growth is 4.47% (active) in test [1]; 59.1% in test [2]; -5.37% (active) in test [3]; -71.9% (active) in test [4]; -26.3% (active) in test [5]; -78.2% (active) in test [6]. Also, the values for the growth in test [7] and in test [8] were 6.82% (active) and -80.7% (active), respectively.
As for `COc1ccc(C2=NN(c3nc(-c4ccc(OC)cc4)c(C#N)c(=O)n3C)C(=O)CC2)cc1`, the growth was 92.4% in test [1]; 107% in test [2]; 109% in test [3]; 108% in test [4]; 92% in test [5]; 97.4% in test [6]. The growth is 91.8% in test [7] and 107% in test [8].
As to `N=C(N)N=Nc1ccc(O)cc1`, the growth is 98.8% [100 µM] in test [1]; 19.3% [100 µM] in test [2]; 80.4% [100 µM] in test [3]; 58.9% [100 µM] in test [4]; 9.71% [100 µM] (active) in test [5]; 48% [100 µM] in test [6]. Further, the growth in test [7] was 54.6% [100 µM]; in test [8] it was 89.7% [100 µM].
As to `CCN1CCN(C(=O)[C@]23CCC(C)(C)C[C@@H]2C2=CC[C@@H]4[C@@]5(C)C/C(=C/c6ccncc6)C(=O)C(C)(C)[C@@H]5CC[C@@]4(C)[C@]2(C)CC3)CC1`, the growth is -2.08% (active) in test [1]; -5.92% (active) in test [2]; -29.9% (active) in test [3]; -54.1% (active) in test [4]; -53.6% (active) in test [5]; -92.4% (active) in test [6]. Further, the growth in test [7] was -68.8% (active); in test [8], -39.9% (active).
`O=C(/C=C/c1ccc2ccccc2c1)Nc1ncc(Cc2ccccc2)s1`: the growth in test [1] was 25.7%; in test [2], 72.5%; in test [3], 66.1%; in test [4], 42.6%; in test [5], 50.3%; in test [6] it was 21%. Besides, the growth in test [7] is 92%; in test [8], 64.4%.
Consider `COc1ccc2[nH]c(-c3ccc(Cl)cc3)cc(=O)c2c1`, for which the growth in test [1] was 116%; in test [2], 92.9%; in test [3] it was 94.7%; in test [4], 98.2%; in test [5], 91.4%; in test [6], 102%. In addition, the growth is 100% in test [7] and 98.8% in test [8].
